# Paper PMC5540273 (PLoS ONE, 2017)
# Test system: PAK1
# Settings: concentration: 1 μM, replicates: in singlicate; n = 1
# 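Note: KINOMEscan kinase panel screen.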
row,SMILES,%Inh [%]
1,O=C(Nc1cccc(-c2nn3ccccc3c2-c2ccnc(Nc3cccc(C(F)(F)F)c3)n2)c1)c1c(F)cccc1F [GSK292658],9
2,O=C(NC1CCN(c2ccnc(Nc3ccc(F)cc3)n2)C1)c1cc2ccccc2s1 (stereo not drawn) [GSK1379716],18
3,COc1cc(Nc2nccc(-c3c(-c4cccc(NC(=O)c5c(F)cccc5F)c4)nn4ncccc34)n2)cc(OC)c1OC [GSK327238],70
4,COc1cccc(-c2ccc3c(NC(=O)C4CC4)n[nH]c3n2)c1 [SB-710903],0
5,Cn1cc(-c2ccc3c(c2)CCN3C(=O)Cc2cccc(Cl)c2)c2c(N)ncnc21 [GSK2606590],17

# Test system: PAK2
# Settings: concentration: 1 μM, replicates: in singlicate; n = 1
row,SMILES,%Inh [%]
1,FC(F)(F)c1ccc(/C=C/c2cncnc2Nc2ccc3[nH]c(Cc4ccccc4)nc3c2)cc1 [GW709199],16
2,COc1ccc(Nc2nccc(NCCNC(=O)c3cc4ccccc4s3)n2)cc1 [GSK1379896],0
3,Cl.Cl.NCC(NCc1ccc(-c2ccnc3[nH]ccc23)s1)c1ccccc1 (stereo not drawn) [GSK1321565],0
4,O=C(Nc1cccc(-c2nn3ncccc3c2-c2ccnc(Nc3ccccc3)n2)c1)c1c(F)cccc1F [GSK198271],16
5,Cn1cc(-c2ccc3c(c2)CCN3C(=O)Cc2cccc(F)c2)c2c(N)ncnc21 [GSK2603358],0
6,Nc1ncc(-c2cccnc2)c2scc(-c3ccc4c(c3)CCN4C(=O)Cc3ccccc3)c12 [GSK683281],19
7,COC(=O)Nc1nc2cc(Oc3ccc(NC(=O)Nc4cc(C(F)(F)F)ccc4F)cn3)ccc2[nH]1.Cl.Cl [GW681170],0
8,CCn1c(-c2nonc2N)nc2c(C#CC(C)(C)O)nc(OC[C@H](N)c3ccccc3)cc21 [GSK943949],0
9,COc1ccc(Nc2nccc(N3CCC(NC(=O)Nc4cccc(OC)c4)C3)n2)cc1 (stereo not drawn) [GSK1379742],27
10,O=C(Nc1cccc(Oc2ccc3nc(NC(=O)C4CC4)cn3n2)c1)c1ccccc1C(F)(F)F,6
11,Fc1ccc(-c2ncn(C3CCNCC3)c2-c2ccnc(Oc3ccc(-c4ccccc4)cc3)n2)cc1 [SB-245391],18
12,CC(=O)Nc1nc2cnc(Nc3cc(NC(=O)c4cccc(C5(C#N)CC5)c4Cl)ccc3C)nc2s1,0
13,Clc1ccc(-c2nn3ncccc3c2-c2ccnc(Nc3ccc4c(c3)OCCO4)n2)cc1 [GW829116],28
14,O=C(Nc1ccccc1F)NC1CCN(c2ccnc(Nc3ccc(F)cc3)n2)CC1 [GSK1379800],0
15,c1ccc(-c2cnc3nccnn23)cc1 [AH20685],20
16,COc1cc2c(cc1OCCN1CCNCC1)ncc1c3ccc(C#N)cc3[nH]c21,4
17,COc1cccc(C2=C(Nc3ccc(Cl)c(C(=O)O)c3)C(=O)NC2=O)c1 [SB-390769],28
18,O=C(O)C(F)(F)F.O=C(O)C(F)(F)F.O=c1[nH]ccc2nc(N[C@@H]3CCCNC3)nc(Nc3ccc(S(=O)(=O)N4CCOCC4)cc3)c12 [GSK2177277],99.3
19,COc1cccc(NC(=O)NC2CCN(c3ccnc(Nc4cc(OC)c(OC)c(OC)c4)n3)C2)c1 (stereo not drawn) [GSK1379763],0

row,SMILES,%Inh [%]
1,O=c1[nH]cc(-c2ccc(N3CCOCC3)cc2)c2sc(-c3cn[nH]c3)cc12 [GSK2276055],26
2,Nc1ncc(-c2ccc3nccc(-c4ccncc4)c3c2)cc1S(=O)(=O)N1CCOCC1 [GSK1627798],20
3,Cl.c1ccc(-c2ccc3c(Nc4ccc5[nH]ncc5c4)ccnc3c2)nc1 [GW440137],0
4,Cc1ccc(C)c(NC(=O)NC2CCN(c3ccnc(Nc4ccc(F)cc4)n3)C2)c1 (stereo not drawn) [GSK1379720],2
5,Cl.Cl.NCC(NC(=O)c1cc(-c2ccccc2)c(-c2ccnc3[nH]ccc23)s1)c1ccccc1 (stereo not drawn) [GSK1321561],0
6,Cc1occc1-c1ncc(OC[C@@H](N)Cc2c[nH]c3ccccc23)cc1-c1ccc2[nH]nc(C)c2c1.O=C(O)C(F)(F)F [GSK682037],68
7,CN(c1ccc(NC(=O)Nc2cc(C(F)(F)F)ccc2F)cc1)c1ccnc(Nc2ccc(S(N)(=O)=O)cc2)n1 [GW809893],11
8,CC(C)c1nc(-c2cccc(NS(=O)(=O)c3c(F)cccc3F)c2F)c(-c2ccnc(Nc3ccc(N4CCOCC4)nc3)n2)s1 [GSK2008607],18
9,Cc1cccc(Nc2nc(N[C@H]3CCNC3)ncc2C(N)=O)c1.Cl [GSK2197149],70
10,COc1cccc(C(=O)Nc2cccc(Oc3ccc4nc(NC(=O)C5CC5)cn4n3)c2)c1,26
11,Cl.c1ccc(-c2ccc3c(Nc4ccc5[nH]ccc5c4)ccnc3c2)nc1 [GW440138],0
12,CC(=O)N1CCN(c2ccc(Nc3nccc(-c4sc(C(C)C)nc4-c4cccc(NS(=O)(=O)c5cccc(Cl)c5)c4)n3)cn2)CC1 [GSK1660437],90.1
13,CCn1c(-c2nonc2N)nc2c(C#CC(C)(C)O)ncc(OCCCCN)c21.O=C(O)C(F)(F)F.O=C(O)C(F)(F)F [GSK507274],88
14,O=C(Nc1cccc(-c2nn3ccccc3c2-c2ccnc(Nc3cccc(C(F)(F)F)c3)n2)c1)c1c(F)cccc1F [GSK292658],6
15,O=C(NC1CCN(c2ccnc(Nc3ccc(F)cc3)n2)C1)c1cc2ccccc2s1 (stereo not drawn) [GSK1379716],16
16,COc1cc(Nc2nccc(-c3c(-c4cccc(NC(=O)c5c(F)cccc5F)c4)nn4ncccc34)n2)cc(OC)c1OC [GSK327238],9
17,COc1cccc(-c2ccc3c(NC(=O)C4CC4)n[nH]c3n2)c1 [SB-710903],0
18,Cn1cc(-c2ccc3c(c2)CCN3C(=O)Cc2cccc(Cl)c2)c2c(N)ncnc21 [GSK2606590],22
